Measurements: PubChem BioAssay AID1159580 (chemical genetic matrix, 2015)
Where “and” joins values, the source holds several entries; their conditions need not be identical. Equal values may be shown once. About 2,000 (36%) of roughly 5,500 compounds were called active. Inconclusive results (about 18%) are left out. Rule as the data show it: active = normalized growth mostly below about 0.91 (no sharp cut-off); inconclusive = no clear call, values can overlap the other calls; inactive = mostly above about 0.92. The list shows a part of the results.

Assay: chemical genetic growth profiling, strain panel (AID 1159580);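 also: tested at 20 µM; growth read once vehicle control cultures reached saturation at 30 °C; 1 = growth at the plate median or of vehicle wells; lower values mean less growth of the strain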
Settings: S. cerevisiae deletion strains, growth OD

Measured: normalized growth

NCCC(=O)N[C@@H](Cc1cnc[nH]1)C(=O)O
inactive: locus YAL021C, strain ccr4, stronger effect = lower value 0.997 | locus YAL026C, strain drs2, stronger effect = lower value 1.01 | locus YAL030W, strain snc1, stronger effect = lower value 1.01 | locus YBL061C, strain skt5, stronger effect = lower value 1.01 | locus YBR009C, strain hhf1, stronger effect = lower value 1.01 | locus YBR021W, strain FUR4, stronger effect = lower value 1.06 | locus YBR023C, strain chs3, stronger effect = lower value 1 | locus YBR171W, strain sec66, stronger effect = lower value 1.02 | locus YBR229C, strain ROT2, stronger effect = lower value 0.993 | locus YBR231C, strain swc5, stronger effect = lower value 1.01 | locus YBR279W, strain paf1, stronger effect = lower value 1.01 | locus YCL011C, strain gbp2, stronger effect = lower value 1.01 | locus YCL016C, strain dcc1, stronger effect = lower value 1.01 | locus YCL029C, strain bik1, stronger effect = lower value 0.967 | locus YCL061C, strain MRC1, stronger effect = lower value 1.01 | locus YCL069W, strain vba3, stronger effect = lower value 1.01 | locus YCR088W, strain abp1, stronger effect = lower value 1.01 | locus YDL005C, strain med2, stronger effect = lower value 1.01 | locus YDL035C, strain GPR1, stronger effect = lower value 0.997 | locus YDL040C, strain nat1, stronger effect = lower value 0.998 | locus YDL074C, strain BRE1, stronger effect = lower value 1.01 | locus YDL101C, strain DUN1, stronger effect = lower value 0.994 | locus YDL134C, strain PPH21, stronger effect = lower value 1.04 | locus YDL185W, strain tfp1, stronger effect = lower value 0.957 | locus YDL192W, strain arf1, stronger effect = lower value 0.98 | locus YDR001C, strain nth1, stronger effect = lower value 1.01 | locus YDR069C, strain doa4, stronger effect = lower value 1.01 | locus YDR101C, strain arx1, stronger effect = lower value 0.99 | locus YDR137W, strain rgp1, stronger effect = lower value 1.01 | locus YDR159W, strain sac3, stronger effect = lower value 1.02 | locus YDR162C, strain NBP2, stronger effect = lower value 1.03 | locus YDR195W, strain ref2 0.978 | locus YDR297W, strain sur2, stronger effect = lower value 1.01 | locus YDR318W, strain mcm21, stronger effect = lower value 0.986 | locus YDR334W, strain swr1, stronger effect = lower value 1.01 | locus YDR335W, strain msn5, stronger effect = lower value 1.01 | locus YDR388W, stronger effect = lower value 0.979 | locus YDR392W, strain spt3, stronger effect = lower value 1.03 | locus YDR502C, strain sam2, stronger effect = lower value 0.997 | locus YEL003W, strain gim4, stronger effect = lower value 1.02 | locus YEL037C, strain rad23, stronger effect = lower value 1.01 | locus YEL061C, strain CIN8 (second series), stronger effect = lower value 1.01 | locus YEL061C, strain CIN8, stronger effect = lower value 0.997 | locus YER015W, strain faa2, stronger effect = lower value 1.01 | locus YER016W, strain bim1, stronger effect = lower value 1 | locus YER110C, stronger effect = lower value 0.972 | locus YER111C, strain swi4, stronger effect = lower value 0.992 | locus YER155C, strain BEM2 (second series), stronger effect = lower value 1.03 | locus YER155C, strain BEM2, stronger effect = lower value 0.999 | locus YER167W, strain BCK2, stronger effect = lower value 0.99 | locus YFR010W, strain ubp6, stronger effect = lower value 1.02 | locus YGL078C, strain dbp3, stronger effect = lower value 0.999 | locus YGL086W, strain mad1, stronger effect = lower value 1 | locus YGL167C, strain pmr1, stronger effect = lower value 1.01 | locus YGL173C, strain kem1, stronger effect = lower value 1.01 | locus YGL227W, strain vid30, stronger effect = lower value 1.01 | locus YGL240W, strain doc1, stronger effect = lower value 1.01 | locus YGL248W, strain PDE1, stronger effect = lower value 1 | locus YGL253W, strain hxk2, stronger effect = lower value 1.02 | locus YGR135W, strain pre9, stronger effect = lower value 0.977 | locus YGR229C, strain SMI1, stronger effect = lower value 1.02 | locus YGR252W, strain gcn5, stronger effect = lower value 1.05 | locus YHR013C, strain ard1, stronger effect = lower value 1.04 | locus YHR027C, strain rpn1, stronger effect = lower value 1.02 | locus YHR030C, strain SLT2, stronger effect = lower value 0.983 and 1.01 | locus YHR079C, strain IRE1 (second series), stronger effect = lower value 0.979 | locus YHR079C, strain IRE1, stronger effect = lower value 1.02 | locus YHR094C, strain hxt1, stronger effect = lower value 0.987 | locus YHR129C, strain ARP1, stronger effect = lower value 0.994 | locus YHR142W, strain chs7, stronger effect = lower value 1.03 | locus YHR200W, strain rpn10, stronger effect = lower value 0.986 | locus YIL066C, strain RNR3, stronger effect = lower value 1.01 | locus YIL073C, strain SPO22, stronger effect = lower value 0.942 | locus YIL125W, strain kgd1, stronger effect = lower value 0.975 | locus YIR030C, strain dcg1, stronger effect = lower value 0.983 | locus YJL092W, strain hpr5, stronger effect = lower value 1.01 | locus YJL095W, strain BCK1 (second series), stronger effect = lower value 1.02 | locus YJL095W, strain BCK1, stronger effect = lower value 1.02 and 1.01 | locus YJL115W, strain asf1, stronger effect = lower value 1.02 | locus YJL129C, strain trk1, stronger effect = lower value 1.02 | locus YJL134W, strain LCB3, stronger effect = lower value 0.988 | locus YJL154C, strain vps35, stronger effect = lower value 1.01 | locus YJL164C, strain tpk1, stronger effect = lower value 1.01 | locus YJL166W, strain qcr8, stronger effect = lower value 1.01 | locus YJL168C, strain set2, stronger effect = lower value 0.985 | locus YJL187C, strain SWE1 (second series), stronger effect = lower value 0.999 | locus YJL187C, strain SWE1, stronger effect = lower value 1 | locus YJR043C, strain POL32, stronger effect = lower value 1.02 | locus YJR066W, strain TOR1, stronger effect = lower value 0.968 | locus YKL009W, strain mrt4, stronger effect = lower value 0.94 | locus YKL068W, stronger effect = lower value 0.978 | locus YKL085W, strain MDH1 (second series), stronger effect = lower value 0.975 | locus YKL085W, strain MDH1, stronger effect = lower value 0.975 | locus YKL160W, strain elf1, stronger effect = lower value 1.01 | locus YKL190W, strain CNB1, stronger effect = lower value 0.991 | locus YKR001C, strain vps1, stronger effect = lower value 1.02 | locus YKR026C, strain gcn3, stronger effect = lower value 1.01 | locus YKR091W, strain srl3, stronger effect = lower value 1.01 | locus YLL001W, strain dnm1, stronger effect = lower value 1 | locus YLL026W, stronger effect = lower value 1.01 | locus YLL041C, strain sdh2, stronger effect = lower value 1.01 | locus YLR027C, strain aat2, stronger effect = lower value 0.997 | locus YLR039C, strain RIC1, stronger effect = lower value 1.01 | locus YLR058C, strain SHM2, stronger effect = lower value 0.987 | locus YLR102C, strain apc9, stronger effect = lower value 0.991 | locus YLR113W, strain HOG1, stronger effect = lower value 0.985 | locus YLR221C, strain rsa3, stronger effect = lower value 1.01 | locus YLR258W, strain gsy2, stronger effect = lower value 1.02 | locus YLR262C, strain YPT6 (second series), stronger effect = lower value 1.02 | locus YLR262C, strain YPT6, stronger effect = lower value 0.93 | locus YLR268W, strain sec22, stronger effect = lower value 0.982 | locus YLR320W, strain mms22, stronger effect = lower value 1.02 | locus YLR330W, strain CHS5, stronger effect = lower value 0.983 | locus YLR342W, strain FKS1 (second series), stronger effect = lower value 1.01 | locus YLR342W, strain FKS1, stronger effect = lower value 1.02 | locus YLR357W, strain rsc2, stronger effect = lower value 1.03 | locus YLR370C, strain arc18, stronger effect = lower value 1.01 | locus YLR371W, strain rom2, stronger effect = lower value 0.978 | locus YLR384C, strain iki3, stronger effect = lower value 1.02 | locus YLR418C, strain cdc73, stronger effect = lower value 1 | locus YML016C, strain PPZ1, stronger effect = lower value 0.992 | locus YML032C, strain rad52, stronger effect = lower value 0.976 | locus YML120C, strain ndi1, stronger effect = lower value 1.01 | locus YML124C, strain tub3, stronger effect = lower value 0.986 | locus YMR058W, strain fet3, stronger effect = lower value 1.02 | locus YMR078C, strain ctf18, stronger effect = lower value 0.984 | locus YMR125W, strain sto1, stronger effect = lower value 1.01 | locus YMR129W, stronger effect = lower value 1.01 | locus YMR205C, strain PFK2, stronger effect = lower value 1.01 | locus YMR223W, strain ubp8, stronger effect = lower value 0.979 | locus YMR231W, strain pep5, stronger effect = lower value 0.985 | locus YMR307W, strain GAS1, stronger effect = lower value 1.08 | locus YNL067W, strain RPL9B, stronger effect = lower value 1.01 | locus YNL071W, strain lat1, stronger effect = lower value 1.01 | locus YNL128W, strain TEP1, stronger effect = lower value 0.989 | locus YNL153C, strain GIM3, stronger effect = lower value 1.02 | locus YNL183C, strain NPR1, stronger effect = lower value 0.983 | locus YNL209W, strain ssb2, stronger effect = lower value 1 | locus YNL233W, strain BNI4, stronger effect = lower value 1.03 | locus YNL248C, strain rpa49, stronger effect = lower value 1.02 | locus YNL250W, strain rad50, stronger effect = lower value 0.97 | locus YNL271C, strain bni1, stronger effect = lower value 0.988 | locus YNL298W, strain CLA4, stronger effect = lower value 0.996 | locus YNL307C, strain MCK1, stronger effect = lower value 0.984 | locus YNL322C, strain KRE1 (second series), stronger effect = lower value 1.02 | locus YNL322C, strain KRE1, stronger effect = lower value 0.994 | locus YNR049C, strain mso1, stronger effect = lower value 1.01 | locus YNR052C, strain pop2, stronger effect = lower value 0.982 | locus YOL012C, strain htz1 0.915 | locus YOL147C, strain pex11, stronger effect = lower value 0.993 | locus YOR001W, strain rrp6, stronger effect = lower value 1.01 | locus YOR061W, strain CKA2, stronger effect = lower value 0.99 | locus YOR069W, strain VPS5, stronger effect = lower value 0.993 | locus YOR070C, strain gyp1, stronger effect = lower value 1.02 | locus YOR080W, strain dia2, stronger effect = lower value 1 | locus YOR083W, strain WHI5, stronger effect = lower value 1.02 | locus YOR106W, strain vam3, stronger effect = lower value 1.03 | locus YOR136W, strain idh2, stronger effect = lower value 0.99 | locus YOR144C, strain elg1, stronger effect = lower value 1.01 | locus YOR184W, strain ser1, stronger effect = lower value 1.01 | locus YOR231W, strain MKK1, stronger effect = lower value 1.02 | locus YOR265W, strain rbl2, stronger effect = lower value 0.999 | locus YOR270C, strain vph1, stronger effect = lower value 1.08 | locus YOR290C, strain snf2, stronger effect = lower value 1.02 | locus YOR316C, strain cot1, stronger effect = lower value 0.983 | locus YPL051W, strain arl3, stronger effect = lower value 1.01 | locus YPL055C, strain LGE1, stronger effect = lower value 1.03 | locus YPL078C, strain atp4, stronger effect = lower value 1.01 | locus YPL106C, strain sse1, stronger effect = lower value 1.02 | locus YPL240C, strain hsp82, stronger effect = lower value 1.01 | locus YPL241C, strain CIN2, stronger effect = lower value 0.996 | locus YPL256C, strain CLN2, stronger effect = lower value 1.04 | locus YPR119W, strain clb2, stronger effect = lower value 0.984 | locus YPR141C, strain kar3, stronger effect = lower value 0.973 | locus YPR163C, strain tif3, stronger effect = lower value 0.975 | locus YPR167C, strain met16, stronger effect = lower value 1.01 | strain wtn01, stronger effect = lower value 0.999
